APP 5UTR inh: APP translation inhibition; actives 0.82% (n = 190,000); AID 1285; inhibition, % at 2 µM; SH-SY5Y APP 5'UTR-luciferase reporter, luminescence;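 active = inhibition above a set limit, derived from the sample mean plus 3 SD, cut at about 45% in these data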
KLF5 inh: kruppel-like factor 5 inhibition; DLD-1 KLF5 promoter-luciferase reporter, luminescence; inhibition, % at 5 µM; actives 0.23% (n = 290,000); AID 1700;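 active = inhibition above a per-plate limit of that plate's mean compound inhibition plus 3 SD, cut at about 60% in these data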;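 note: 0% = DMSO wells and 100% = LY294002 at 200 µM; higher means less KLF5 promoter-driven luciferase light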
IEC-6 tox: counter-screen for KLF5 inhibitors: cytotoxicity in IEC-6 cells. IEC-6 cytotoxicity, luminescence viability. inhibition, % at 5 µM. actives 0.78% (n = 290,000). AID 1825; in the data active = inhibition above about 22%;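 note: 0% = plate median of test compound wells and 100% = cytotoxic reference compound wells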
Ba/F3 V617F tox: loss of viability in JAK2V617F-driven Ba/F3 cells | Ba/F3 EpoR-JAK2V617F viability, ATP luminescence | inhibition, % at 5.6 µM | actives 1.1% (n = 220,000) | AID 1446;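 active = inhibition above the campaign mean plus 3 SD over all tested compounds, cut at about 24% in these data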;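 note: cytokine-independent growth of Ba/F3 cells driven by EpoR plus mutant JAK2; 0% = DMSO-treated cells and 100% = JAK inhibitor I control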
BaF3 parental: reduces parental Ba/F3 cell viability, JAK2V617F counter-screen. inhibition, % at 5.6 µM. CellTiter-Glo ATP luminescence. actives 1.1% (n = 220,000);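 active = inhibition above a per-campaign cutoff, the mean inhibition of all tested compounds plus 3 SD, cut at about 27% in these data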;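 note: 0% = DMSO wells and 100% = JAK Inhibitor I control wells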
aSyn UTR inh: 5' untranslated region of α-synuclein, MLPCN primary screen. alpha-synuclein 5'UTR reporter, inhibitor activity. inhibition, % (tested at 7.5 µM). actives 0.82% (n = 300,000); in the data active = inhibition above about 60%;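 note: H4 neuroglioblastoma cells stably carrying SNCA 5'UTR luciferase fusion; 0% = DMSO wells and 100% = positive control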
BaF3 parental 2: counter-screen for JAK2V617F inhibitors: parental Ba/F3 viability inhibitors | shares compounds with Ba/F3 V617F tox | actives 31% (n = 580) | inhibition, % at 5.6 µM | CellTiter-Glo luminescence; cells kept alive by added IL-3;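 active = cell growth inhibition above the hit limit set in the earlier mutant JAK2 cell screen, cut at about 27% in these data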;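 note: plate controls were DMSO-treated cells for no effect and JAK Inhibitor I control wells for full effect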
JAK2V617F confrm: Ba/F3 EpoR-JAK2V617F viability loss, confirmation | shares compounds with Ba/F3 V617F tox | CellTiter-Glo luminescence | inhibition, % at 5.6 µM | actives 66% (n = 580);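 active = mean inhibition above the hit cutoff derived in the earlier primary screen, cut at about 25% in these data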;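 note: 0% = DMSO-treated cells and 100% = JAK inhibitor I control wells; higher means lower luminescence from reduced cell ATP and viability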
An asterisk follows results filed as active; ? = inconclusive; · = not tested or not shown. Most compounds without a hit are left out; they make up all but 2.2% or so of the library.

SMILES	APP 5UTR inh	KLF5 inh	IEC-6 tox	Ba/F3 V617F tox	BaF3 parental	aSyn UTR inh	others
COc1ccc(Oc2cc(NC(=O)c3nn(C)cc3[N+](=O)[O-])cc([N+](=O)[O-])c2)cc1	94.6*	-25.8	15.0	62.9*	42.1*	-60.9
C[C@]12N[C@H](Cc3ccccc31)c1ccccc12	·	·	·	·	·	-13.2
CCCCCSc1cc(OC)c(CCNC)cc1OC	2.1	-11.7	5.1	3.2	7.2	-34.5
Cc1nc2ccccc2c(=O)n1-c1ccccc1[N+](=O)[O-]	4.2	-10.7	13.2	-4.5	-1.9	3.5
c1ccc2c(CN3CCN(C4CCCCC4)CC3)c[nH]c2c1	6.3	-2.4	0.7	-2.0	3.9	2.3
COC12C(COC(N)=O)C3=C(C(=O)C(C)=C(N)C3=O)N1CC1C2N1C (centres undefined)	·	14.2	5.0	29.4*	10.4	-3.2	BaF3 parental 2=50.3*;JAK2V617F confrm=96.1*
Clc1ccc(C[n+]2c(-c3ccccc3)cc(-c3ccccc3)cc2-c2ccccc2)cc1	·	·	·	·	·	59.2
CCC[N+]12CCC(CC1)C(=C(c1ccccc1)c1ccccc1)C2	18.3	-6.6	-6.0	17.9	36.5*	6.5
COc1cccc(CNCCc2cccc(F)c2)c1OC	·	-5.5	2.1	·	·	3.2
CC(C)(C)n1c(O)c(C=Nc2ccc3c(c2)CCC3)c(=O)[nH]c1=O	2.9	-30.2	0.0	-2.9	63.0*	-5.6
NS(=O)(=O)OC(CCc1ccccc1)C(Cl)(Cl)Cl (centres undefined)	·	-14.6	1.8	·	·	6.9
CC(=O)c1cn(Cc2ccccc2C#N)c2ccccc12	-3.9	-11.0	15.7	46.1*	67.1*	-8.6
CC(C)N(CC(O)c1cccc([N+](=O)[O-])c1)C(C)C (centres undefined)	0.2	-31.3	0.2	-5.2	0.1	7.1
c1ccc(P(c2ccccn2)c2ccccn2)cc1	-9.4	-0.4	-3.2	2.2	7.2	-2.6
Cc1nc2cc(-c3ccccc3)nn2c(C)c1CCC(=O)N1CCC2(CC1)OCCO2	32.1	0.1	-0.7	-5.0	2.4	79.3*
CC(Cc1ccccc1)N1C(=O)c2ccccc2C1=O (centres undefined)	·	-34.6	9.0	·	·	-27.2
Cc1cccc(Cn2cc(C=O)c3ccccc32)c1	·	-15.2	3.0	·	·	67.6*
Cc1nc2c(-c3ccccc3)c(C)nn2c(C)c1CCC(=O)N1CCC2(CC1)OCCO2	-12.6	-6.4	0.6	0.7	0.8	28.3
CCOC(=O)CC(NC(=O)C(Cc1ccc(N(CCCl)CCCl)cc1)NC(C)=O)C(=O)OCC (centres undefined)	85.7*	-14.6	-3.0	-0.8	1.4	38.2
Cn1c(O)c(C=Nc2ccc(F)cc2)c(=O)[nH]c1=O	·	2.7	-11.4	·	·	1.7
Cc1cccc(NP(C)(=O)c2nc3c(s2)CCCC3)c1 (centres undefined)	-5.9	-1.8	-0.3	-1.1	6.0	-6.9
COc1ccc(C2NCc3ccc4c(c3-n3cccc32)OCO4)cc1O (centres undefined)	94.1*	55.4	73.8*	75.3*	73.2*	?
COc1ccc(C(=O)N/N=C/C23CC[C@@H](O)CC2(O)CC[C@@H]2[C@@H]3CCC3(C)C(C4=CC(=O)OC4)CCC23O)cc1 (some centres undefined)	·	-22.7	-7.5	-1.4	2.7	88.5*
C=C(C=O)C[C@@H]1C[C@H](O)C2OC3C[C@]4(C)OC5/C=C\CC6OC7C(CC=CCC6OC5CCCC4OC3CC2O1)OC1CC2OC3CC(=O)OC3C[C@@H](C)C[C@@]2(C)OC1C[C@@H]7C (some centres undefined)	·	·	·	·	·	112.8*
CNC(=O)Oc1cccc(-c2cn3cc(Cl)ccc3n2)c1	-170.1	8.9	-4.9	1.2	5.8	?
SMILES	APP 5UTR inh	KLF5 inh	IEC-6 tox	Ba/F3 V617F tox	BaF3 parental	aSyn UTR inh	others
CCOc1ccc(-c2cc(C)[n+](CCc3ccc(OC)c(OC)c3)c(-c3ccc(OCC)cc3)c2)cc1	·	33.5	3.1	·	·	44.4
CCC1=Nc2cc(C(=O)N3CCC4(CC3)OCCO4)ccc2Sc2ccc(C)cc21	·	-22.4	-2.9	·	·	22.3
CN1CCC(N(C)c2ccc(C(N)=O)cc2[N+](=O)[O-])CC1	·	-36.8	-2.5	·	·	16.4
O=[N+]([O-])c1ccccc1-c1cc(-c2ccccc2)cc(-c2ccccc2)[n+]1Cc1ccccc1Cl	·	·	·	·	·	63.8*
Cc1cc(C)c2c(ccc3cccc[n+]32)c1	·	·	·	·	·	-19.9
CC(C)[C@]12O[C@H]1[C@@H]1O[C@]13[C@]1(O[C@H]1C[C@H]1C4=C(CC[C@@]13C)C(=O)OC4)[C@@H]2O	·	104.4*	96.8*	99.1*	104.7*	124.0*
COC(=O)c1nc(-c2ccc3c(n2)C(=O)C(N)=C(OC)C3=O)c(N)c(-c2ccc(OC)c(OC)c2O)c1C	·	-4.9	7.7	9.1	8.6	97.2*
COC(=O)C1=C(c2cccc(OC)c2OC)C[C@@H]2CC[C@H]1N2C(=O)NC(C)C	·	·	·	·	·	11.8
CCOC(=O)c1c(N)n(CCCOC(=O)c2ccco2)c2nc3ccccc3nc12	-7.7	-1.5	0.1	0.2	1.1	114.3*
CCCCCCCSc1cc(OC)c(CCNC)cc1OC	-2.2	-37.4	-1.3	1.9	7.8	121.5*
Oc1cccc2cccnc12	·	30.2	37.1*	·	·	-5.7
CC(=O)OC1CC[C@]2(C#N)[C@H]3CC[C@]4(C)[C@H](C5C=CC(=O)O5)CCC4(O)C3CCC2(O)C1 (some centres undefined)	·	-30.5	-6.5	·	·	85.4*
CC(C)(C)C(=O)NC1CCSC1=O (centres undefined)	-0.8	0.0	1.0	2.0	5.9	-0.7
CN1C(=O)C(=Cc2ccc(OCC(=O)Nc3ccccc3)cc2)C(=O)N(C)C1=O	·	-21.9	-1.1	·	·	-77.7
CN1CC=C(/C=C/c2ccc(-c3ccccc3)cc2)CC1	·	-75.0	-4.0	·	·	-3.0
O=C(c1ccccc1)C(CN1CCCC1)c1ccccc1 (centres undefined)	92.1*	6.9	5.3	1.1	-0.3	-77.4
O=Cc1cn(Cc2ccccc2F)c2ccccc12	16.8	-37.7	-1.8	-1.9	3.3	51.9
Cc1ccc(C[n+]2c(-c3ccc(C)cc3)cc(-c3ccc(C)cc3)cc2-c2ccc(C)cc2)cc1	·	·	·	·	·	95.2*
COC(=O)C1=C(c2cc3ccccc3o2)C[C@@H]2CC[C@H]1N2C(=O)N1CCCCC1	·	·	·	·	·	66.4*
COCCCn1c(N)c(C(=O)OCCOC)c2nc3ccccc3nc21	-0.1	-3.1	-2.0	1.7	1.4	-24.6
CN(C)c1ccc(C(=O)N/N=C/C23CC[C@@H](O)CC2(O)CC[C@@H]2[C@@H]3CCC3(C)C(C4=CC(=O)OC4)CCC23O)cc1 (some centres undefined)	·	-43.2	-4.3	1.6	-1.9	94.9*

From PubChem BioAssay
